Assay [1] can be described thus: CCTE_Mundy_HCI_Cortical_NOG_NeuriteLength: CCTE's Neurite Outgrowth Assay in rat cortical cells for Neurite Length, Mundy Lab (AID 2284213). In short, it runs like this: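 First, rat primary cortical cells were plated and, 2 h later, given test chemical as a 1/10 dilution. Finally, βIII-tubulin immunostaining enabled automated imaging of neurite length.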
Assay [2] in a line: CCTE_Mundy_HCI_Cortical_Synap_Neur_Matur_NeuriteSpotCountPerNeuron: CCTE's Synaptogenesis and Neurite Maturation Assay in rat cortical cells for Neurite Spot Count per Neuron Count, Mundy Lab (AID 2284215). In short, it runs like this:
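Read-out: neurite-associated synaptophysin puncta per neuron, imaged by high-content analysis after MAP2, synaptophysin and Hoechst staining. Rat primary cortical cultures, dosed DIV 7 through DIV 12; DMSO served as baseline.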

The nature of assay [3]: CCTE_Mundy_HCI_Cortical_Synap_Neur_Matur_SynapseCount: CCTE's Synaptogenesis and Neurite Maturation Assay in rat cortical cells for Synapse Count, Mundy Lab (AID 2284218). In short, it runs like this: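 Read-out: synapse number per neuron, automated high-content imaging of fixed cells immunostained for MAP2 and synaptophysin plus Hoechst nuclei. Rat primary cortical cultures, AraC at DIV 5, chemical dosing DIV 7–12. Positive-direction fit relative to DMSO.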

Assay [4] in a line: CCTE_Mundy_HCI_Cortical_Synap_Neur_Matur_NeuriteCount: CCTE's Synaptogenesis and Neurite Maturation Assay in rat cortical cells for Neurite Count, Mundy Lab (AID 2284222).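 Also: exposure from day 7 to day 12 in vitro with readout at day 12.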 An outline of the steps: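 Chemical exposure runs DIV 7–12 in rat cortical cultures, glia suppressed by AraC at DIV 5; measurement is at DIV 12. Imaging-derived neurite counts are fitted against DMSO baseline.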

The nature of assay [5]: CCTE_Mundy_HCI_Cortical_Synap_Neur_Matur_CellBodySpotCount: CCTE's Synaptogenesis and Neurite Maturation Assay in rat cortical cells for Cell Body Spot Count, Mundy Lab (AID 2284223). In short, it runs like this: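 Read-out: cell body-associated synaptophysin puncta per neuron, imaged after MAP2, synaptophysin and Hoechst staining. Rat cortical cells, AraC DIV 5, chemical dosing DIV 7, fixation DIV 12. Activity fitted in positive direction relative to DMSO baseline.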

Assay [6] can be described thus: CCTE_Mundy_HCI_hNP1_Pro_ResponderAvgInten: CCTE's Proliferation Assay in human neuroprogenitor cells, Mundy Lab (AID 2284224; active = hit-call score of the fitted dose curve at least 0.9, where 1 is the maximum;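 also: human neural progenitor cells hNP1 derived from WA09 embryonic stem cells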). An outline of the steps:
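Human neuroprogenitors (hNP1, WA09 lineage) receive test chemical after 40 to 44 hours of attachment. A four-hour BrdU pulse begins twenty hours later, followed by fixation and high content imaging; signal is referenced to DMSO controls.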

The nature of assay [7]: UKN2_HCS_IMR90_cell_viability: Viability Assessment in the University of Konstanz (UKN) Leist Lab Neural Crest Cell Migration Assay in human induced IMR90 Pluripotent Stem Cells (UKN2) (AID 2284233).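 Also: viability of neural crest cells differentiated from IMR90 iPSC measured by calcein-AM fluorescence imaging; cells exposed to compound for 24 h after a 24 h migration phase.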 In short, it runs like this:
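cMINC format, iPSC-derived neural crest (IMR90); 24 h migration (EGF/FGF, N2-S), then 24 h toxicant. Calcein-AM/H-33342 stain 30 min; fluorescence intensity by HCS; DMSO-normalised, bidirectional fitting.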

A short description of assay [8]: CCTE_Mundy_HCI_hNP1_Casp3_7: CCTE's Caspase-Glo 3/7 Assay in human neuroprogenitor cells for Apoptosis, Mundy Lab (AID 2284240). In short, it runs like this:
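Neuroepithelial-lineage stem cells from WA09 embryonic cells were treated with chemicals after 40–44 h of culture. Twenty-four hours later, caspase-3/7 activation was detected luminescently after a 30 min room-temperature reagent step, with DMSO as baseline.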

Assay [9] can be described thus: CCTE_Mundy_HCI_Cortical_Synap_Neur_Matur_NeuronCount: CCTE's Synaptogenesis and Neurite Maturation Assay in rat cortical cells for Neuron Count, Mundy Lab (AID 2284242; active = hit-call score of the fitted dose curve at least 0.9, where 1 is the maximum;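 also: hits reduce neuron count versus DMSO baseline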). An outline of the steps: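 Rat cortical cultures; AraC DIV 5; chemical dosing + media change DIV 7 to DIV 12 (288.33 h readout). Fix, Hoechst, anti-MAP2/anti-synaptophysin immunostain; HCI neuron count vs DMSO baseline.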

Assay [10] in a line: IUF_NPC2c_oligodendrocyte_migration_120hr: Leibniz Research Institute for Environmental Medicine (IUF) 120-hour Neural Progenitor Cell Migration Assay for Oligodendrocyte Migration (NPC2c) (AID 2284297).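 Also: O4-positive oligodendrocyte migration distance divided by radial glia migration distance.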 In short, it runs like this:
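hNPC spheres (GW 16-19 cortex), PDL/laminin, DMEM/F12 3:1 + 1% N2, 37C. Dosing day 0–5, half feed day 3, DMSO ≤0.1%. Fixed 120 h; O4 ICC + Hoechst, HCI. Readout: mean oligodendrocyte distance from sphere edge / radial glia distance.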

A short description of assay [11]: IUF_NPC2a_radial_glia_migration_120hr: Leibniz Research Institute for Environmental Medicine (IUF) 120-hour Neural Progenitor Cell Migration Assay for Radial Glia Migration (NPC2a) (AID 2284298). An outline of the steps: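 Hoechst-stained nuclei imaged at 120 h; algorithm maps sphere core by densest nuclei, sets migration edge at density threshold, gives radial glia migration distance (um) per well vs DMSO. hNPC spheres (0.3 mm), PDL/laminin, DMEM/F12 3:1 + 1% N2.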

The nature of assay [12]: IUF_NPC2a_radial_glia_migration_72hr: Leibniz Research Institute for Environmental Medicine (IUF) 72-hour Neural Progenitor Cell Migration Assay for Radial Glia Migration (NPC2a) (AID 2284299). In short, it runs like this:
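Readout: mean of four manual brightfield measurements of radial glia migration distance (um) at 72 h. hNPC spheres (0.3 mm) exposed to 7 compound concentrations plus solvent control on PDL/laminin, 37C, 5% CO2; activity fitted relative to DMSO.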

Assay [13] is described as follows: IUF_NPC2b_neuronal_migration_120hr: Leibniz Research Institute for Environmental Medicine (IUF) 120-hour Neural Progenitor Cell Migration Assay for Neuron Migration (NPC2b) (AID 2284300). An outline of the steps: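 hNPC spheres, PDL/laminin, DMEM:F12 3:1 + 1% N2, 37C/5% CO2; 7 concentrations + solvent control (DMSO ≤0.1%), 5 d exposure, half-feed day 3. Fix 120 h, TUBB3 ICC, HCI: mean neuron migration distance ÷ glia distance.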

Assay [14] in a line: IUF_NPC3_neuronal_differentiation_120hr: Leibniz Research Institute for Environmental Medicine (IUF) 120-hour Neuronal Differentiation Assay (NPC3) (AID 2284301). In short, it runs like this:
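Neuronal differentiation of primary human neural progenitors measured by high-content imaging: percent TUBB3+ of Hoechst+ nuclei within migrated area at 120 h, seven-point serial dilution plus solvent control, gain or loss relative to DMSO.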

Assay [15] in a line: IUF_NPC4_neurite_length_120hr: Leibniz Research Institute for Environmental Medicine (IUF) 120-hour Neuronal Morphology Assay for Neurite Length (NPC4) (AID 2284302). In short, it runs like this:
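Neurons from differentiating human fetal neural progenitor spheres are scored for average neurite length after five days of compound exposure. Fitting uses DMSO as negative control.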

Assay [16] in a line: IUF_NPC4_neurite_area_120hr: Leibniz Research Institute for Environmental Medicine (IUF) 120-hour Neuronal Morphology Assay for Neurite Area (NPC4) (AID 2284305; active = hit-call score of the fitted dose curve at least 0.9, where 1 is the maximum). In short, it runs like this:
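Endpoint at 120 h: automated imaging of TUBB3/Hoechst-stained differentiating human neural progenitor spheres, neurite area per neuron from skeletonization. DMSO solvent control, not above 0.1%, set the baseline; medium was half-replaced on day 3.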

Assay [17] can be described thus: IUF_NPC2-5_cytotoxicity_72hr: Cytotoxicity Assessment at 72 hours in the Leibniz Research Institute for Environmental Medicine (IUF) Neural Progenitor Cell Migration and Differentiation Assay for Cytotoxicity (NPC2-5) (AID 2284306; active = hit-call score of the fitted dose curve at least 0.9, where 1 is the maximum;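 also: LDH release into supernatant measured by resorufin fluorescence marking membrane damage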). An outline of the steps:
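Primary human neural progenitor spheres migrate and differentiate on laminin. Compound is present from the start of differentiation, with DMSO kept at or below 0.1%. At 72 h, supernatant LDH is quantified fluorometrically, with values fitted in the positive direction.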

Assay [18] is described as follows: IUF_NPC2-5_cytotoxicity_120hr: Cytotoxicity Assessment at 120 hours in the Leibniz Research Institute for Environmental Medicine (IUF) Neural Progenitor Cell Migration and Differentiation Assay (NPC2-5) (AID 2284307; active = hit-call score of the fitted dose curve at least 0.9, where 1 is the maximum). An outline of the steps:
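hNPC spheres on PDL/laminin, N2 medium, 37C; 7 concs + solvent control, DMSO ≤0.1%; 5-day exposure, half medium changed day 3. LDH in supernatant at 120 h, resazurin→resorufin fluorescence, gain-of-signal.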

The nature of assay [19]: IUF_NPC2-5_cell_number_120hr: Cell Number Assessment at 120 hours in the Leibniz Research Institute for Environmental Medicine (IUF) Neural Progenitor Cell Migration and Differentiation Assay (NPC2-5) (AID 2284308).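 Also: count of Hoechst-stained nuclei in migration zone around plated human neural progenitor spheres.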 An outline of the steps:
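Hoechst-stained nuclei within the migration area were counted by automated high content imaging after 120 h. Single hNPC spheres differentiated on poly-D-lysine/laminin in DMEM/F12 (3:1) with 1% N2, compound present throughout, DMSO ≤0.1%.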

The nature of assay [20]: IUF_NPC2-5_viability_120hr: Viability Assessment at 120 hours in the Leibniz Research Institute for Environmental Medicine (IUF) Neural Progenitor Cell Migration and Differentiation Assay (NPC2-5) (AID 2284312). In short, it runs like this:
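Human fetal (GW 16-19) neural progenitor spheres of 0.3 mm were plated on poly-D-lysine/laminin in N2 differentiation medium and exposed from day 0 for 120 h, with half-medium refresh at day 3. Viability was read as alamar blue resazurin-to-resorufin fluorescence against DMSO.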

Assay [21] in a line: IUF_NPC1_cytotoxicity_72hr: Cytotoxicity Assessment at 72 hours in the Leibniz Research Institute for Environmental Medicine (IUF) Neural Progenitor Cell Proliferation Assay (NPC1) (AID 2284332; active = hit-call score of the fitted dose curve at least 0.9, where 1 is the maximum;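 also: rising LDH signal means more cytotoxicity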). An outline of the steps:
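LDH in supernatant, resazurin→resorufin fluorescence (RFU), 72 h exposure, no re-dosing. Cells: primary hNPC spheres, one per well, EGF+FGF medium, 37C/5% CO2, pH 7.2-7.6. Fit: positive direction vs baseline and dynamic range.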

A short description of assay [22]: CCTE_Mundy_HCI_iCellGluta_NOG_NeuronCount: CCTE's Neurite Outgrowth Assay in iCellGluta cells for Neuron Count, Mundy Lab (AID 2284340; active = hit-call score of the fitted dose curve at least 0.9, where 1 is the maximum;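 also: cells fixed about 48 h after compound addition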). An outline of the steps:
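Neuron count read by automated high-content imaging of Hoechst 33342 and betaIII-tubulin/Alexa Fluor-488 labelling in human iPSC glutamatergic neurons. Activity fitted relative to DMSO.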

Assay [23] can be described thus: CCTE_Mundy_HCI_iCellGluta_NOG_NeuriteCount: CCTE's Neurite Outgrowth Assay in iCellGluta cells for Neurite Count, Mundy Lab (AID 2284342; active = hit-call score of the fitted dose curve at least 0.9, where 1 is the maximum;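 also: chemical exposure about 48 hours starting 2 hours after plating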).

Results filed as inconclusive are left out. Calls of active or inactive are those of the source. The calls were made as follows, unless noted: active = hit-call score of the fitted dose curve at least 0.9, where 1 is the maximum; inactive = score below 0.9.

As for `CCOP(=O)(OCC)OC(Cl)C(Cl)(Cl)Cl` (stereo not drawn), the compound was classed as inactive in assay [1], in assay [2], in assay [3], in assay [4], in assay [5] and in assay [6]. The compound was called inactive in assay [7], in assay [8], in assay [10], in assay [11], in [12] and in assay [13]. Moreover, the outcome in assay [14], in [15], in assay [16], in assay [17], in assay [18] and in assay [20] was inactive. Besides, the result in assay [21], in [22] and in assay [23] was inactive. Besides, the AC50 (as a rule, the concentration giving half of the maximal activity seen) in assay [9] is 9.85 µM (active); in assay [19] it was 36 µM (active).

(Values after PubChem BioAssay (EPA / NIEHS).)
